High-throughput results (PubChem)
a7 integrin act: qHTS for Activators of Integrin-Mediated Alleviation for Muscular Dystrophy | 350,000 compounds, 0.064% hits | Potency, µM (doses to about 38.3 µM), usual class: activators | alpha7betagal myoblasts, beta-gal FDG fluorescence, 48 h | AID 624291, 2012; active means well fitted activation curve with a large enough effect; inconclusive means small, poorly fitted or top-dose-only effect; inactive means no such curve, though single readings can be large or run the other way; further: nearly all actives have a fitted effect of over 60% in size
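Alpha7betagal+/- myoblasts (passage 13) were plated 16-24 hr, then exposed to compounds (1:260 dilution of DMSO stock) for 48 hours at 37C. After MPER lysis, β-galactosidase reporter activity was read as FDG fluorescence (ex 480/em 540) after 30 minutes.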
DRD3 antagonist: qHTS of D3 Dopamine Receptor Antagonist: qHTS; D(3) dopamine receptor (Homo sapiens), P35462; max response, negative = inhibition, %; D3R cells, DiscoveRx beta-arrestin luminescence, antagonist mode; hits give low values; 360,000 compounds, 2.5% hits; in the data active means max response below about -50%; inconclusive means no clear call, values can overlap the other calls
Target sequence (P35462 whole entry, looked up): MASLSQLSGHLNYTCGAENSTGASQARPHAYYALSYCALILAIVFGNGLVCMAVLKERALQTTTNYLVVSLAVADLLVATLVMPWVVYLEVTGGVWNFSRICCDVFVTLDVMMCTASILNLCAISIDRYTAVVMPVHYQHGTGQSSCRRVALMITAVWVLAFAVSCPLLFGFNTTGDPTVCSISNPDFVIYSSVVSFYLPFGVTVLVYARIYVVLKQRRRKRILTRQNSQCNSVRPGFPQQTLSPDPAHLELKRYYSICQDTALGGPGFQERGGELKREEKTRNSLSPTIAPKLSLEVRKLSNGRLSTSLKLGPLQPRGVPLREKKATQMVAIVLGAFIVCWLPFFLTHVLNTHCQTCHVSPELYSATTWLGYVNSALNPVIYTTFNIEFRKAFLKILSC
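Cells plated overnight at 1500 cells/well, then exposed to library compounds with dopamine controls for 90 minutes at 37 degrees C. DiscoveRx reagent added for 30–60 minutes at room temperature; luminescence read, quantitative HTS format.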
DRD3 agonist: qHTS of D3 Dopamine Receptor Agonist: qHTS; 410,000 compounds, 0.58% hits; D(3) dopamine receptor (Homo sapiens), P35462; max activation, %; AID 652048, 2013; D3R DiscoveRx beta-arrestin cells, luminescence, 90 min; in the data active means max activation above about 30%
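Cells at 1500/well, incubated overnight, then treated with pinned compounds (dopamine as control) for 90 min at 37 degrees C. DiscoveRx reagent added for 30 - 60 minutes at room temperature; luminescence read.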
Of the large screens only hits and unclear results are named; the others gave an inactive call. Hits are enriched below; roughly 2.9% of the tested compounds scored in any of these assays.

COC(=O)C1=C(c2ccc(F)cc2F)C[C@@H]2CC[C@H]1N2C(=O)N1CCC(C)CC1	none
Cc1cccc(-c2nc(CN3C(=O)CN=C(c4ccccc4)c4ccccc43)c(C)o2)c1	none (no result: a7 integrin act, DRD3 antagonist)
CC(C)(C)c1nc(NCc2ccc3c(c2)OCO3)c2nnn(Cc3ccccc3Cl)c2n1	none
CCC(=NCCN1CCOCC1)c1c(O)n(C2CCCCC2)c(=O)[nH]c1=O	none
CC12CCC3C(CCCC4CC(=O)CCC43C)C1CCC2O (stereo not drawn)	none
CCc1cccc(NC(=O)CN2C(=O)CN=C(c3ccccc3F)c3cc(Cl)ccc32)c1	none (no result: a7 integrin act, DRD3 antagonist)
CC(C)Cc1nc(N2CCNCC2)c(C#N)c2c1CCC2	DRD3 antagonist inconclusive
COc1ccc(-c2nn(CCC#N)cc2C(=O)Nc2cccc([N+](=O)[O-])c2)cc1OC	none
C=CCN(CC=C)C(=O)CCN1CC1C (stereo not drawn)	none
O=C(CCN1CCOCC1)Nc1ccc(Br)cc1C(=O)c1ccccc1	none
COc1ccc(-c2nn(CCC#N)cc2C(=O)NCc2ccccc2)cc1OC	none
Cc1nc2c(=O)n(C)c(=O)nc-2n(C)n1	DRD3 antagonist -98.1
CN1C[C@H](CO)C[C@@H]2c3cccc4[nH]cc(c34)C[C@H]21	DRD3 antagonist -56.2, DRD3 agonist 30.5
N=c1c[n+](CC23CC4CC(CC(C4)C2)C3)[n-]o1	none
O=c1[nH]c(=O)n(Cc2ccco2)c(O)c1C=NCc1cccs1	none
CCN1CCN(S(=O)(=O)c2ccc(Cl)c(C(=O)Nc3ccc(C(=O)N(CC)CC)cc3)c2)CC1	none
Cc1ccsc1C(=O)C1CCCN(Cc2cc(C(C)C)n[nH]2)C1 (stereo not drawn)	DRD3 antagonist -80.8
COc1ccccc1CCNC1CCCCCC1	DRD3 antagonist inconclusive
COc1ccc(-c2cc(-c3ccccc3)[n+](C)c(-c3ccccc3)c2)cc1	none
O=C1C(=O)c2cccc3cccc1c23	DRD3 antagonist -58.7
CCn1cc(CN2CCCC(C(=O)c3sccc3C)C2)cn1 (stereo not drawn)	a7 integrin act inconclusive
COc1ccccc1-n1c(O)c(/C=C2\C=Nc3ccccc32)c(=O)[nH]c1=O	none
c1ccc(CCn2nnnc2CN2CCC(n3nnc4ccccc43)CC2)cc1	DRD3 antagonist inconclusive
CCCCc1nc2ccccc2c(=O)n1-c1ccc(O)cc1	none
CCOC(=O)C1(CCc2ccccc2)CCN(Cc2cccc3cnccc23)CC1	none
NC1=C(Br)C(=O)c2ccccc2C1=O	none
CC1([N+](=O)[O-])COP(=O)(Nc2cccc(Br)c2)OC1 (stereo not drawn)	none
CCn1nc(-c2ccccc2)nc2c(=O)n(C)c(=O)nc1-2	DRD3 antagonist inconclusive
Fc1ccc(Cn2nnnc2CN2CCC(n3nnc4cc(C(F)(F)F)ccc43)CC2)cc1	none
O=C1C(=O)c2ccccc2-c2ccccc21	DRD3 antagonist -67.2 (no result: a7 integrin act)
CS(=O)(=O)c1ccc(C2=C(CNC(=O)c3ccc([N+](=O)[O-])cc3)[C@H]3CC[C@@H](C2)N3CCOc2ccccc2)cc1	DRD3 antagonist inconclusive
CN1CC(C(=O)c2ccc([N+](=O)[O-])cc2)C(c2ccc(Cl)cc2)C1 (stereo not drawn)	DRD3 antagonist -58.9
CCOC(=O)C1(CCc2ccccc2)CCN(Cc2cccc3c2OCO3)CC1	DRD3 antagonist -81.0
O=C(C(=O)N1CCOCC1)c1cn(Cc2ccccc2F)c2ccccc12	none
CCOC(=O)C1(CCOc2ccccc2)CCN(Cc2ccccc2OC)CC1	DRD3 antagonist inconclusive
O=c1[nH]c(=S)n(Cc2ccco2)c(O)c1C=NCc1cccs1	DRD3 antagonist -70.3
CC12CCC3C(CCC4CC(=O)C(C(O)C(F)(F)F)CC43C)C1CCC2O (stereo not drawn)	none
COc1ccc(C(=O)C2CN(C)CC2c2ccc(Cl)cc2)cc1 (stereo not drawn)	a7 integrin act inconclusive
Cc1ccc(-n2nc(C)cc2NC(=O)COc2cc(C)cc3oc(=O)c4c(c23)CCC4)cc1	none
CCN1CCN(c2cn[nH]c(=O)c2Cl)CC1	DRD3 antagonist -74.9
COC(=O)C1=C(c2cccc(OCc3ccccc3)c2)C[C@@H]2CC[C@H]1N2C(=O)NCc1ccc(Cl)cc1	DRD3 antagonist -51.8
COc1ccc(OC)c(CN2CCCC(C(=O)c3sccc3C)C2)c1 (stereo not drawn)	DRD3 antagonist -82.2
CCCCn1c(O)c(/C=C/C=Nc2ccccc2)c(=O)[nH]c1=O	none
Cc1c(N=Cc2c(O)n(C)c(=O)[nH]c2=O)c(=O)n(-c2ccccc2)n1C	none
CC(=O)c1cccc(OCC(O)CN2CC=C(c3ccccc3)CC2)c1 (stereo not drawn)	DRD3 agonist 72.9
Cc1ccc2c(=O)n(-c3cccc(Cl)c3)c(=O)[nH]c2c1	none (no result: a7 integrin act, DRD3 antagonist)
COc1ccc(Cl)cc1C(=O)C1CCCN(Cc2cnc(C)s2)C1 (stereo not drawn)	DRD3 antagonist -55.8
CC(C)C[C@H]1C(=O)N2CCC[C@H]2[C@]2(O)O[C@](NC(=O)[C@@H]3C[C@@H]4c5cccc6[nH]cc(c56)C[C@H]4N(C)C3)(C(C)C)C(=O)N12	none (no result: a7 integrin act, DRD3 antagonist)
COc1ccccc1CCNC1CCC(C(C)(C)C)CC1 (stereo not drawn)	DRD3 antagonist -74.2
CCOC(=O)C1(c2ccccc2)CCN(CCC(=O)Nc2cccc(Br)c2)CC1	DRD3 antagonist -87.2
Cc1cccc(OCC(O)CN2CC2)c1 (stereo not drawn)	none
CC(C)(C)c1ccc(O)c(N=Cc2c(O)ccc3ccccc23)c1	a7 integrin act inconclusive
COc1cccc(O)c1CN1CCCC(C(=O)c2sccc2C)C1 (stereo not drawn)	DRD3 antagonist inconclusive
COc1cc(C(=O)OC2C[C@H]3CC[C@@H](C2)N3)ccc1O (stereo partly drawn)	none
O=c1c2ccccc2nc(-c2ccccc2)n1-n1cccc1	none
Fc1ccc2c(c1)nnn2C1CCN(Cc2ccccc2)CC1	DRD3 antagonist -77.8
CN1CCCCC1c1ccc(-c2cccnc2)nc1 (stereo not drawn)	none
CCOP(=S)(OCC)SCSc1ccc(Cl)cc1	DRD3 agonist 48.0 (no result: a7 integrin act, DRD3 antagonist)
CCOC(=O)c1cccc(C2=C(CNC(=O)c3ocnc3C)[C@H]3CC[C@@H](C2)N3Cc2ccccc2)c1	none
CCN1/C(=C/C=C/C2=[N+](CC)c3ccccc3C2(C)C)C(C)(C)c2ccccc21	DRD3 antagonist -71.6 (no result: a7 integrin act)
Brc1ccc2c(c1)-n1nncc1CN(CC1CCCCC1)C2	DRD3 antagonist inconclusive (no result: a7 integrin act)
COC(=O)C1=C(c2cccc(OCc3ccccc3)c2)C[C@@H]2CC[C@H]1N2C(=O)NCc1ccc(OC)c(OC)c1	none
CCOC(=O)[C@]12Cc3ccc(C)cc3[C@H]1N(C1CCCCC1)C(=O)c1ccccc12	DRD3 antagonist -72.7 (no result: a7 integrin act)
